# Measured values from PubChem BioAssay AID485314 (National Center for Advancing Translational Sciences (NCATS), 2010).
# Out of some 340,000 compounds screened, about 4,500 (1.3%) were called active. About 5% were inconclusive and are not listed. The sample holds actives, similar compounds and a random draw of the others, so the mix is not that of the screen. Calls come from the whole dose curve; as a rule, active = well fitted inhibition curve with a large enough effect; inconclusive = small, poorly fitted or top-dose-only effect, or another doubt; inactive = no such curve, though single readings can be large or run the other way.
# Biological target: DNA polymerase beta (Homo sapiens) (UniProt P06746)
# Experiment: qHTS Assay for Inhibitors of DNA Polymerase Beta
# Conditions: Pol beta primer extension/strand displacement, fluorescence kinetic; series mostly up to 114 µM; activity change, negative = inhibition: at the top concentration
# Summary of the method: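 Reaction started by 50 nM substrate onto compound-treated Pol beta (10 nM, 15 min preincubation, room temperature); plates read at 0 min and 10 min. Normalized concentration-effect data fitted by four-parameter Hill equation.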
# % is set by controls: 0 for no effect and ±100 for the full control effect; potency is the fitted concentration of half-maximal effect.
SMILES,"activity change, negative = inhibition",Potency
COc1ccc(NC(=O)c2cnc(NS(=O)(=O)c3ccccc3)nc2)cc1,5.86% (inactive),–
O=C(NC1CCCCC1)C1CCCN(S(=O)(=O)c2cccs2)C1 (configuration not stated),0.533% (inactive),–
COc1ccccc1N1CCN(S(=O)(=O)CCNC(=O)COc2ccc(F)cc2)CC1,13.5% (inactive),–
COc1cc(C(=O)NCCS(=O)(=O)N2CCN(c3ccccc3)CC2)cc(OC)c1OC,-21% (inactive),–
O=C1N/C(=C/c2cccn2-c2ccccc2)C(=O)N1c1cccc(Cl)c1,16.2% (inactive),–
O=C(NCc1ccco1)c1nc2ncccn2n1,11.7% (inactive),–
CCOC(=O)c1c(NC(=O)/C=C/c2ccco2)sc(C)c1C,26.6% (inactive),–
CCOc1ccc(Nc2ncnc3scc(-c4ccc(OC)cc4)c23)cc1,3.28% (inactive),–
Cc1csc(SCC(=O)Nc2sccc2C#N)n1,–,20 µM (active)
Cc1cccc(-n2c(C)cc(/C=N\NC(=O)c3cccs3)c2C)c1,6.08% (inactive),–
CCOc1cc(-c2nnc(SCC(=O)NC3CCCCC3)nc2-c2ccc(OC)c(OCC)c2)ccc1OC,2.16% (inactive),–
COc1ccccc1CCNC(=O)c1cccn1-c1nnc(N2CCCCC2)s1,-3.75% (inactive),–
COc1cc(OC)c(OC)cc1/C=C/c1nc2ccccc2c(=O)n1-c1ccc(Br)c(C)c1,22.7% (inactive),–
CCn1c2c(c(=O)n3ncc(C(=O)N4CCN(c5ccccc5)CC4)c13)CN(Cc1ccc(OC)cc1)CC2,1.91% (inactive),–
O=C(N/N=C/c1ccc(OC(=O)c2ccccc2Cl)cc1)c1ccc(O)cc1,17.4% (inactive),–
Nc1nnnn1CC(=O)N/N=C/c1ccc(-c2cccc(Cl)c2)o1,-21.2% (inactive),–
Cc1ccc(-n2ncc3c(=O)n(-c4ccc(C)c(C)c4)c(-c4ccco4)nc32)cc1,-0.115% (inactive),–
O=C(CCCN1C(=O)/C(=C/c2cccs2)SC1=S)Nc1ccc(O)cc1,9.43% (inactive),–
Cc1ccc(CSc2nc3cccnc3n2Cc2ccc(C(=O)NC3CC3)cc2)cc1,0.704% (inactive),–
Cc1cccc(NC(=O)CSc2nc(-c3ccco3)cc(C(F)(F)F)n2)c1C,-2.02% (inactive),–
CCc1ccc(NC(=O)N2CCN(C(=O)c3nsc4ccccc34)CC2)cc1,40.9% (inactive),–
COc1ccccc1CN1CCC(CNC(=O)c2cnn(-c3cccc(Cl)c3)c2C2CCN(C(=O)OC(C)(C)C)CC2)CC1,-17.3% (inactive),–
CC(=O)Nc1cc(C(=O)NCc2ccc(F)cc2Cl)ccc1Sc1ccc(Cl)cc1,-16.2% (inactive),–
CCOc1ccc(NC(=O)CSc2c3c(nc4ccccc24)CCCC3)cc1,-1.51% (inactive),–
CCOC(=O)c1ccc(S(=O)(=O)N(CCO)Cc2cc3cc(OC)c(OC)cc3[nH]c2=O)cc1,0.18% (inactive),–

SMILES,"activity change, negative = inhibition",Potency
Cc1ccccc1-c1nc2scc(CCNC(=O)C(=O)Nc3ccc(F)cc3F)n2n1,-10.8% (inactive),–
O=C(Cc1ccc(S(=O)(=O)N2CCOCC2)s1)NCCC(c1ccccc1)c1ccccc1,–,22.4 µM (active)
Oc1c(Cl)cc(Cl)c(Cl)c1Cc1c(O)c(Cl)cc(Cl)c1Cl,–,28.2 µM (active)
CC(C)(C)c1ccc(C(=O)NCC(c2ccc(Cl)cc2)N2CCOCC2)cc1 (configuration not stated),-0.477% (inactive),–
CCOC(=O)c1c(C)oc2nc(C)nc(Nc3ccc(CC)cc3)c12,-0.741% (inactive),–
CC(C)c1ccc(NC(=O)c2ccc3c(O)c(S(=O)(=O)c4ccccc4)c(=O)[nH]c3c2)cc1,2.35% (inactive),–
O=C(NC(=O)c1ccc(Cl)c(Cl)c1)OC1CCS(=O)(=O)C1 (configuration not stated),–,89.1 µM (active)
Cc1ccc2nc(/C(C#N)=C/c3ccccc3F)[nH]c2c1,0.138% (inactive),–
CCOc1ccc2nc(N3CCCC(C(=O)Nc4cc(C)ccc4C)C3)sc2c1 (configuration not stated),1.66% (inactive),–
Cc1nc2c(-c3ccc(F)cc3)c(C)nn2c(C)c1CCC(=O)NCc1ccco1,36% (inactive),–
Cc1cc(C)c(-c2n[nH]c3c2C(c2ccccc2F)N(CCO)C3=O)c(O)c1 (configuration not stated),-23.3% (inactive),–
C[N+](C)(CCCCCC[N+](C)(C)CCCN1C(=O)c2cccc3cccc(c23)C1=O)CCCN1C(=O)c2cccc3cccc(c23)C1=O,–,2.38 µM (active)
Cc1ccsc1-c1cc(C(=O)O)c2c(ccc3ccccc32)n1,13.8% (inactive),–
C/C(=N\NC(=O)c1ccccc1F)c1ccccn1,11.4% (inactive),–
COc1ccc(N(Cc2cc3cc(OC)ccc3[nH]c2=O)S(C)(=O)=O)cc1,–,4.47 µM (active)
Cc1cccc(NC(=O)CSc2ncc(-c3ccccc3)[nH]2)c1C,0.698% (inactive),–
COc1ccc(Cl)cc1NC(=O)CCC(=O)c1ccc(C)cc1,0.944% (inactive),–
COc1ccc([N+](=O)[O-])cc1NC(=O)COC(=O)/C=C/c1ccco1,-3.55% (inactive),–
CCc1nnc(NS(=O)(=O)c2ccc(NC(=S)NC(=O)c3cccs3)cc2)s1,-13.3% (inactive),–
O=C(/C=C/c1ccco1)Nc1ccc(Oc2ccccc2)cc1,13.9% (inactive),–
O=C(N/N=C/C=C/c1ccco1)c1cccs1,–,25.1 µM (active)
COc1cc(/C=C2/SC(=S)N(Cc3ccccc3)C2=O)cc(OC)c1O,–,14.1 µM (active)
Cc1ccc2nc(COc3ccccc3NC(=O)Nc3ccc(F)c(Cl)c3)cc(=O)n2c1,2.36% (inactive),–
O=C(N/N=C/c1ccccn1)c1ccc(S(=O)(=O)N2CCCCCC2)cc1,–,20 µM (active)
Cc1ccc(NNC(=O)C2CCC2)cc1C,-17.5% (inactive),–

SMILES,"activity change, negative = inhibition",Potency
COc1ccccc1OCCOc1ccc(/C=N/n2cnnc2)cc1,–,44.7 µM (active)
COc1ccc(/C=C/C(=O)c2ccc(NS(=O)(=O)c3ccc(C)cc3)cc2)cc1O,-14.9% (inactive),–
CCOc1ccc(-n2c(C)nc3c(cnn3-c3ccc(C)cc3)c2=O)cc1,3.24% (inactive),–
COCCCNC(=S)N1CCCC(c2nc3cc(C)c(C)cc3[nH]2)C1 (configuration not stated),–,39.8 µM (active)
O=C(CN1CCSc2ccccc21)N1CCN(c2ccccc2)CC1,2.05% (inactive),–
Cc1c(CCC(=O)O)c(=O)oc2cc(OCc3ccc(Br)cc3)ccc12,15.4% (inactive),–
Cc1cccc(C(=O)OCC(=O)Nc2ccc(F)cc2)c1,-11.2% (inactive),–
Cc1ccc(NC(=O)c2ccc(CN3CC(=O)N4CCCCC4C3=O)cc2)c(Cl)c1 (configuration not stated),2.76% (inactive),–
COc1cc2nc(NCC(C)c3ccccc3)n3nc(-c4ccccc4)nc3c2cc1OC (configuration not stated),33.3% (inactive),–
C=CC1C(OC2OC(CO)C(O)C(O)C2O)OC=C(C(=O)OC)C1CC1CC(=O)CC(CC(=O)CCc2ccc(O)cc2)O1 (configuration not stated),-1.69% (inactive),–
CSc1nn(Cc2cccc(C)c2)c(N)c1S(=O)(=O)c1ccccc1,-2.02% (inactive),–
Cc1ccc(CCNC(=O)c2ccc(CNS(=O)(=O)c3ccc(C)cc3)cc2)cc1,30% (inactive),–
CCCCc1nn2c(=O)cc(COC(=O)c3cccc(NC(=O)COc4ccccc4)c3)nc2s1,1.33% (inactive),–
COc1ccc(CCNc2nc3c(-c4cccc(F)c4)nnn3c3ccccc23)cc1OC,40.6% (inactive),–
O=C(Cn1cc(SCc2ccccc2)c2ccccc21)N1CCCCC1,2.46% (inactive),–
CCc1ccc(NC(=O)Cn2c(=O)n(CCC(=O)NCc3ccc4c(c3)OCO4)c(=O)c3ccccc32)cc1,34.8% (inactive),–
Cc1cc(=O)n2[nH]c(-c3sccc3-n3c(C)ccc3C)cc2n1,–,44.7 µM (active)
COc1ccccc1-c1noc(-c2ccc(NCc3ccccc3)c([N+](=O)[O-])c2)n1,16.2% (inactive),–
COc1cc(OC)cc(C(=O)Nc2cc3nn(-c4ccccc4)nc3cc2Cl)c1,4.33% (inactive),–
N#Cc1c(-c2ccccc2)cc(-c2ccccc2)nc1SCC(=O)O,28.5% (inactive),–
Cc1ccc(OCCn2c(CNc3ccccc3C)nc3ccccc32)cc1,-1.75% (inactive),–
COc1ccccc1CNc1ccc(-c2nc(-c3ccccc3C)no2)cc1[N+](=O)[O-],4.87% (inactive),–
CC(Nc1ccc(-c2nc(-c3ccco3)no2)cc1[N+](=O)[O-])c1ccccc1 (configuration not stated),–,20 µM (active)
CCc1ccc(NC(=O)c2cc(S(=O)(=O)NC3CCCCCC3)ccc2F)cc1,1.54% (inactive),–
C1=C(N2CCOCC2)/C(=C/c2nc3ccccc3[nH]2)CC1,–,20 µM (active)

SMILES,"activity change, negative = inhibition",Potency
O=c1cc(C(F)(F)F)[nH]c(=O)n1C1CCCCC1,5.99% (inactive),–
Cc1c(Cl)cccc1NC(=O)C(=O)NCCc1csc2nc(-c3ccccc3F)nn12,12.1% (inactive),–
CCOc1ccc(-n2c(O)c(/C=N/Nc3nnc(C)c(=O)[nH]3)c3ccccc3c2=O)cc1,–,56.2 µM (active)
COc1ccc(C)cc1NC(=O)CNCc1cccs1,2.69% (inactive),–
COc1ccc(C(=O)/C=C/c2ccc(-c3ccccc3)cc2)cc1CSCC(=O)O,14.7% (inactive),–
O=C(COc1ccc(Cl)cc1)Nc1ccccc1CO,11.2% (inactive),–
O=C(Nc1ccc(C(=O)N2CCCCC2)cc1)c1cccc([N+](=O)[O-])c1,42.3% (inactive),–
COc1cc(NC(=O)CSc2nc3nc(C)c(Cc4ccc(C)cc4)c(C)n3n2)cc(OC)c1OC,-28.1% (inactive),–
O=C(O)c1ccc(Cn2c(SCc3ccc(F)cc3)nc3ccncc32)cc1,6.07% (inactive),–
CNc1nnc(-c2ccco2)s1,-0.0763% (inactive),–
CC(=O)NC1C(Oc2ccc(C)cc2)OC2COC(c3ccco3)OC2C1O (configuration not stated),-3.84% (inactive),–
COc1ccc(OCC(=O)Nc2nnc(-c3ccco3)s2)cc1,–,17.8 µM (active)
COc1ccc(Cl)cc1S(=O)(=O)N1CCN(CC(=O)C(C)(C)C)CC1,-0.0725% (inactive),–
CCOC(=O)C(Cc1ccccc1)NC(=O)CCC(=O)c1ccc(OC)cc1 (configuration not stated),4.15% (inactive),–
Cc1ccc2cccc(NC(=O)C(C)Oc3ccc(C)c(C)c3)c2n1 (configuration not stated),14.5% (inactive),–
Cc1nc(SCCOc2ccc(Cl)cc2)[nH]c(=O)c1Cc1ccccc1,7.28% (inactive),–
CCOc1ccc(NC(=O)C/C(C)=N/NC(=O)Cc2cccs2)cc1,31% (inactive),–
Cc1ccc(O)c(/C=N/NC(=O)COc2ccc3c(C)cc(=O)oc3c2)c1,–,22.4 µM (active)
O=C(COC(=O)[C@H](Cc1ccccc1)NC(=O)c1cccs1)Nc1cc(F)ccc1F,–,79.4 µM (active)
CC1=CCC2C(=O)N(c3cccc(C(=O)NC(C)c4ccccc4)c3)C(=O)C2C1 (configuration not stated),–,39.8 µM (active)
C/C=C\C=C\C(=O)N1CC2(CC(c3cccc(NC(=O)/C(C)=C\C)c3)=NO2)C[C@H]1C(N)=O (some centres not stated),9.09% (inactive),–
Cc1ccc(C(=O)NNC(=O)c2cccs2)cc1,23.2% (inactive),–
